# Activity calls are given as the source filed them. No stated cut-off is given here; in the data, active means fold change mostly below about -2 (no sharp cut-off); inactive means mostly above about -1.8.
# Test: TERT promoter activity modulators, primary screen, cell-based, luciferase reporter, human (AID 1259240)
# Conditions: A2780 TERT promoter luciferase reporter, 16 h; at 20 µM, fold versus average of vehicle-only wells
row,SMILES,fold change
1,O=C(CSc1nc2[nH]ncc2c(=O)n1-c1ccccc1)Nc1nsc(-c2ccc(Cl)cc2)n1,1.26 (inactive)
2,Cc1noc(C(=O)Nc2sc3c(c2C#N)CCC3)c1Cl,1.31 (inactive)
3,CCN(CC)CCNc1nc2c(c(=O)[nH]c(=O)n2C)n1Cc1ccccc1Cl,-1.23 (inactive)
4,COc1cc2c(c(OC)c1)C(c1cccc3ccccc13)CC(=O)N2 (stereo not drawn),-1.05 (inactive)
5,O=c1/c(=C/c2c(F)cccc2Cl)sc2nc(-c3ccco3)nn12,1.03 (inactive)
6,CCN1CCCC1CNC(=O)CN1C(=O)COc2ccc(S(=O)(=O)N3CCC(C)CC3)cc21 (stereo not drawn),1.28 (inactive)
7,CCCCN(CC)CCNS(=O)(=O)c1cccc2cccnc12,-1.21 (inactive)
8,COc1ccc(NC(=O)CSc2nc(-c3ccco3)cc(C(F)(F)F)n2)c(OC)c1,-1.96 (inactive)
9,CCc1nc2ccccc2n1CC(O)COc1cccc(OC)c1 (stereo not drawn),1.45 (inactive)
10,CCN1C(=O)N/C(=C/c2cn(CC(=O)Nc3ccc(Cl)cc3)c3ccccc23)C1=O,-1.87 (inactive)
11,Cc1c(NC(=O)c2cc(CC(C)C)on2)c(=O)n(-c2ccccc2)n1C,-1.7 (inactive)
12,CCOc1ccc2[nH]c(C)c(CN3CC4(C)CC3CC(C)(C)C4)c(=O)c2c1 (stereo not drawn),-1.96 (inactive)
13,COc1cc(NC(=O)c2onc(C)c2Cl)cc(OC)c1OC,1.32 (inactive)
14,O=C(CCN1C(=O)c2ccccc2S1(=O)=O)Nc1cc(Cl)ccc1Cl,1.22 (inactive)
15,CCOC(=O)CCCSc1nc2sc(C)c(C)c2c(=O)[nH]1,-3.49 (active)
16,CCCN(CCC)c1c(NC2CCN(C(=O)OCC)CC2)c(=O)c1=O,-1.25 (inactive)
17,N=C1/C(=C/c2ccc(SCc3ccco3)o2)C(=O)N=C2SC=C(c3ccccc3)N12,-1.25 (inactive)
18,CC1CCOC2(O1)C(=O)N(CN1CCN(c3cccc(Cl)c3)CC1)c1ccccc12 (stereo not drawn),-1.15 (inactive)
19,O=C(CSc1ncnc2ccccc12)NCc1ccc2c(c1)OCO2,-1.09 (inactive)
20,COc1ccc(Nc2ncc(F)c(N3CCOCC3)n2)cc1,-3.37 (active)
21,CCOC(=O)C1CCCN(c2c(NC3CCN(C(=O)OCC)CC3)c(=O)c2=O)C1 (stereo not drawn),1.19 (inactive)
22,Cc1oc(-c2ccccc2F)nc1CSc1nc2ccncc2[nH]1,-1.15 (inactive)
23,CCOC(=O)N1CCN(c2c(NC3CCCC(C)C3C)c(=O)c2=O)CC1 (stereo not drawn),1.1 (inactive)
